# Hits are enriched below; roughly 6.3% of the tested compounds scored in any of these assays.
# PMK inhibit: inhibitors of Streptococcus pneumoniae phosphomevalonate kinase; 65,000 compounds, 0.49% hits; inhibition, % at 10 µM; purified PMK, PK/LDH-coupled NADH absorbance 340 nm; AID 539;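 active = top-ranked compounds by inhibition in the single 10 µM screen, taking a fixed number of the strongest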;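 note: 0% = full reaction with DMSO carrier and 100% = background rate without enzyme reaction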
# DPM-DC inhibit: blocks S. pneumoniae diphosphomevalonate decarboxylase. purified DPM-DC, PK/LDH coupled NADH fluorescence. calls only at 10 µM. 65,000 compounds, 0.49% hits. AID 556;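 active = the 320 compounds with the highest percent inhibition in the single-dose primary screen, excluding strongly autofluorescent ones, cut at about 32% in these data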;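 note: kinetic rate of NADH fluorescence loss reporting ADP formed by the decarboxylase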
# Autofluor 339: intrinsic fluorescence of library compounds, ex339/em460 – biochemical, MLSMR library, data from DPM-DC assay, artefact control, profiling panel; compound autofluorescence, ex339/em460 nm, NADH buffer; active compounds read high; 1 = no-compound wells, NADH background; fluorescence fold increase at 10 µM; 65,000 compounds, 5.5% hits; AID 709;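 active = at 10 µM, mean starting fluorescence two-fold or more over control wells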;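 note: signal is the first read of a kinetic run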
# A340 absorber: absorbance at 340 nm | compound absorbance at 340 nm, fold over control | fold change at 10 µM | 65,000 tested, under 10 active | AID 708;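 active = at 10 µM dose, initial 340 nm absorbance at least 2 fold that of control wells; inactive = change under 2 fold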;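 note: initial absorbance extrapolated from kinetic A340 decline of NADH oxidation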
# NADH coupling: inhibition of NAD/NADH coupling enzymes, library profiling | coupled PK/LDH NADH assays, four targets | IC50, µM (doses to about 10 µM), inactives show at the top dose inhibition | 65,000 compounds, 0.02% hits | AID 774;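 active = single-dose screening hits from any of four coupled enzyme assays that gave an IC50 when retested across doses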;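 note: the DPM-DC format reads NADH fluorescence rather than 340 nm absorbance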
# Spn MK inh: S. pneumoniae mevalonate kinase inhibition | purified MK, PK/LDH-coupled NADH absorbance 340 nm | inhibition, % at 10 µM | 65,000 compounds, 0.48% hits | AID 555;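 active = ranked among the strongest by inhibition in the single 10 µM screen, a fixed top-ranked set picked for dose follow-up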
# Active calls of the source: *; i = inactive; . = no result given; + = active, no number.
SMILES,PMK inhibit,DPM-DC inhibit,Autofluor 339,A340 absorber,NADH coupling,Spn MK inh
CCCCCCC(=O)NCC(=O)OCC(=O)c1ccccc1,4,i,1.1,1,3%,6
COc1ccc(C2C3=C(CCCC3=O)Nc3nc4ccccc4n32)c(OC)c1OC (configuration not stated),8,.,5.1*,1.1,4%,0
N#Cc1cc2cc3c(cc2nc1N1CCCCC1)OCCO3,12,i,3*,1.1,11%,5
O=C(Cn1nnc(-c2ccccc2NC(=O)c2cccs2)n1)Nc1ccccc1,15,i,2.4*,0.99,13%,11
COc1ccc2nc3oc(C(=O)N4CCCCC4)cc3cc2c1,9,.,3.4*,1,16%,0
O=C(C1CC(=O)N(c2ccccc2)C1)N1CCN(C2=NS(=O)(=O)c3ccccc32)CC1 (configuration not stated),2,i,1,1,2%,5
COc1cccc(CC(NC(C)=O)C(=O)NC2CCN(c3nc(C)cc(C)c3C#N)CC2)c1OC (configuration not stated),12,i,3*,1.1,17%,9
CCOc1ccc2[nH]c(C)cc(=O)c2c1,8,.,1.6,1,6%,7
COc1ccc(-c2c(NC(C)=O)n(C)c3ccccc3c2=O)cc1,11,.,3.8*,1.1,10%,9
Clc1ccccc1OCCN1CCCCC1,11,i,1.1,1.1,17%,41*
CN(C)c1ccc(C2N(c3cccc(Cl)c3)C(=O)C3CCCN32)cc1 (configuration not stated),2,i,1.1,1.1,8%,17
CCc1ccc(S(=O)(=O)NCCc2cn3ccsc3n2)s1,7,i,0.98,1,4%,4
CC1CCCN(CCCNC(=O)c2coc3nc4ccccc4nc23)C1 (configuration not stated),15,.,4.9*,1.1,13%,10
CS(=O)(=O)Nc1ccccc1C(=O)NC1CC2CCC1C2 (configuration not stated),8,.,3.8*,1.1,8%,8
c1ccc(-c2oc3ncnc(NCCN4CCOCC4)c3c2-c2ccccc2)cc1,4,i,2*,1,5%,2
CCN1CCN(c2cc3c(cc2F)c(=O)c(C(=O)O)cn3C2CC2)CC1,23,.,2.2*,1,7%,6
O=C(Nc1cnn(C23CC4CC(CC(C4)C2)C3)c1)c1cnn2c(C(F)(F)F)cc(-c3ccco3)nc12,6,i,1.1,1,4%,12
COc1cc2c(C(=O)NCc3ccccn3)cn(C)c(=O)c2cc1OC,0,i,1.1,1,2%,3
COc1ccc(-c2nn(C)c3sc(C(=O)NCc4ccco4)cc23)cc1OC,12,i,3.1*,1,8%,6
O=C(C1CCCCC1)N1CCC(c2nc3c(nnn3Cc3ccccc3Cl)c(=O)[nH]2)CC1,10,+,1.1,1,6%,9
CCn1c2ccccc2c2cc(/C=N/n3cnnc3)ccc21,6,.,5*,1.1,8%,10
Cc1c(C(=O)N2CCCC2)oc2c1-c1[nH]ncc1CC2,14,i,1.1,1,8%,6
O=S1(=O)CCN2C(=N1)Sc1c2ccc2c1CCCC2,22,i,1.1,0.97,11%,7
CCCN(CCC)CCNc1c(N2CCN(C(=O)OCC)CC2)c(=O)c1=O,12,i,0.91,1,8%,1
O=C1CN(C(=O)COC(=O)C2=COCCO2)c2ccccc2N1,23,i,1.1,1,26%,56*
SMILES,PMK inhibit,DPM-DC inhibit,Autofluor 339,A340 absorber,NADH coupling,Spn MK inh
COc1ccc2c(c1)c1ncn(CCN3CCCC3)c(=O)c1n2C,10,.,3.7*,1.1,10%,9
O=c1c(-c2ccc(Cl)cc2)coc2c(CN3CCOCC3)c(O)ccc12,15,.,2.2*,1.1,11%,7
Cn1c(-c2ccccc2)c(CCO)c2ccccc21,0,i,1.4,0.99,2%,0
CC(C)CC(=O)Nc1cccc(-c2nc3ccccc3o2)c1,2,i,1.2,1,3%,6
Cc1nn2c(c1-c1ccccc1)NC1=C(C(=O)CCC1)C2c1cccnc1 (configuration not stated),11,.,3.8*,1.1,6%,0
CCOC(=O)c1cn(CC)c2cc(N3CCOCC3)c(F)cc2c1=O,16,.,2.3*,1,4%,9
Cc1nnc(NC(=O)c2ccco2)s1,4,i,1,1,2%,7
CN(Cc1ccccc1)S(=O)(=O)c1ccc(C(=O)Nc2nnc(C3CC3)o2)cc1,10,i,1.1,1,4%,3
CCCCCCNc1cc2n(c(=O)n1)CCc1cc(OC)c(OC)cc1-2,8,.,3.4*,1.1,8%,7
COCCOC(=O)c1c(C)oc2ccc(OC(=O)c3c(OC)cccc3OC)cc12,1,i,1.1,1,0%,0
CC(=O)Nc1ccc(NC(=O)c2cc(C)nn2-c2ccccc2)cc1,1,i,1,0.98,3%,4
CCC(C)NC(=O)c1cn(C)c(=O)c2cc(OC)c(OC)cc12 (configuration not stated),0,i,1.1,1.1,0%,1
O=C(NC1CCCC1)C1CC(=O)N(C2CCCCCCC2)C1 (configuration not stated),11,i,0.99,1,5%,3
CN(C(=O)C1CCOC1)c1nnc(-c2ccccn2)s1 (configuration not stated),0,i,1.2,1.1,2%,0
COC(=O)c1cc(COc2ccc3c4c(c(=O)oc3c2)CCCC4)c(C)o1,3,.,2.2*,1.1,2%,1
OCCN(Cc1ccccc1)Cc1cccc(C(F)(F)F)c1,1,i,1.1,1.1,13%,37
COc1ccc(-c2nc3c(c(=O)n(C)c(=O)n3C)n2CC2CC(c3ccccc3)=NO2)cc1OC (configuration not stated),21,i,1.4,0.99,6%,13
Cc1cc(Nc2ccccc2)nc(-c2ccccc2O)n1,9,i,2.2*,1.1,4%,2
COC(=O)Nc1nnc(-c2ccncc2)s1,4,.,3.7*,1.1,7%,10
CCC1Oc2ccccc2N(CC(=O)Nc2ccc(OC)cc2OC)C1=O (configuration not stated),14,i,1,0.99,4%,2
N=c1c(C(=O)NCc2ccc3c(c2)OCO3)cc2c(=O)n3ccccc3nc2n1Cc1cccnc1,1,i,1.6,1,2%,4
Cc1occc1C(=O)NCCCc1ccccc1,0,i,1.1,1.1,0%,0
COC(=O)c1c(N)n(-c2cc(OC)cc(OC)c2)c2nc3ccccc3nc12,9,.,3.4*,1,3%,2
O=C(CCSc1nc(-c2ccc3c(c2)OCO3)cc(C(F)(F)F)n1)NCc1ccco1,28*,.,2.2*,1.1,17%,5
CCCCC(=O)Nc1ccc(C(=O)NCC(=O)OC)cc1,6,i,1.1,1,7%,12
COc1ccc2[nH]c(=O)c(CN(CCN3CCCC3)C(=O)Nc3ccccc3Cl)cc2c1,4,i,3.2*,1,12%,6
